The values that follow come from article PMC4336329 (PLoS ONE, 2015).

The structures appear in SMILES notation. The whole screen tested about 310,000 compounds, of which about 14,000 (4.5%) showed an effect of 50% or more. Effects have a minus sign here. This excerpt belongs to a sample that is enriched for strong results.
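Also: peak tail current of the secondary pulse compared with the same well before compound.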

Chain of human ether-à-go-go-related gene (hERG) potassium channel (Q12809 whole entry, looked up): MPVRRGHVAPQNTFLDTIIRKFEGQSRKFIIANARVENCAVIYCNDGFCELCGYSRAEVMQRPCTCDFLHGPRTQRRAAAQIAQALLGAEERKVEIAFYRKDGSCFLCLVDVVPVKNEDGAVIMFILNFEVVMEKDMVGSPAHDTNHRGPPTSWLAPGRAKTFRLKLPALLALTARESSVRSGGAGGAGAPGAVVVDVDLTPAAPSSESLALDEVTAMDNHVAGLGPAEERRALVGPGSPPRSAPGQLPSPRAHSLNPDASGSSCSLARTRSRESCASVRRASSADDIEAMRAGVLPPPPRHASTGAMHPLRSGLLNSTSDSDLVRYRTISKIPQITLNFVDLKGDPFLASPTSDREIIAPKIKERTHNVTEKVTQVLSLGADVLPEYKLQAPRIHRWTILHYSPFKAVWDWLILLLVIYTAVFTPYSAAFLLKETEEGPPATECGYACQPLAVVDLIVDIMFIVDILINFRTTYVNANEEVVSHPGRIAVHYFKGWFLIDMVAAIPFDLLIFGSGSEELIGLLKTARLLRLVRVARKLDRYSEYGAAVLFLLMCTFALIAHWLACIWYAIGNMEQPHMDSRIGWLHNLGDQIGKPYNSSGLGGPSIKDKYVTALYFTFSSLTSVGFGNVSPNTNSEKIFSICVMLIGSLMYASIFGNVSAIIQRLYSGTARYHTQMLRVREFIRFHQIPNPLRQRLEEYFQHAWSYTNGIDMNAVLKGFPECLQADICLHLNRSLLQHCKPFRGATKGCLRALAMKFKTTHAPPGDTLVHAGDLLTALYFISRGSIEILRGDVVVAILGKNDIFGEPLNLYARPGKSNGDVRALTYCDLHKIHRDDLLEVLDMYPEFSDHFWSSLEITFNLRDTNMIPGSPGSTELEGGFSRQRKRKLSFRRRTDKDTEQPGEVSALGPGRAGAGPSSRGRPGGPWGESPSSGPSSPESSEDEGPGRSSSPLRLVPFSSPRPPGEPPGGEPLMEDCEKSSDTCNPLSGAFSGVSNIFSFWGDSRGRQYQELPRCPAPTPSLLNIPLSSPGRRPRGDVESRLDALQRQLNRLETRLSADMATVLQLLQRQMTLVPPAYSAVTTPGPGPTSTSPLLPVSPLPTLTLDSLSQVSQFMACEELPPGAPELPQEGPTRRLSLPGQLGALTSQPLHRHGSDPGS

This assay addresses human ether-à-go-go-related gene (hERG) potassium channel (human, UniProt Q12809). As to the kind of experiment: primary screen, population patch clamp on CHO cells stably expressing hERG; higher = less effect of the substance.
`CCC(=O)c1ccccc1OCCCN1C(=O)NC(C)(C)C1=O`: the “hERG current change (%, negative = inhibition) at 10uM” value was found to be 0.00578%.
The value for `CN(C)c1ccc(NC(=O)Nc2csc3ccccc23)cc1` was 18.4%; that for `N=C(N)c1c(O)n(C2CCCCC2)c(=O)n(C2CCCCC2)c1=O` was 18.5%; that for `O=C1CCCCC1C(Nc1ccc(Br)cc1)c1ccccc1` (centres unmarked) was 4.34%.
On to `CN(CC(=O)Nc1ccccc1Cl)C(=O)COC(=O)CN1C(=O)NC2(CCCC2)C1=O`, for which the “hERG current change (%, negative = inhibition) at 10uM” value stood at 9.31%.
As to `Cc1ccccc1OCCOc1cccc(/C=N/NC(=O)Cc2nnc(N)s2)c1`, the “hERG current change (%, negative = inhibition) at 10uM” value amounted to 14.2%.
Next, `Cl.O=C(COc1ccc(Cl)cc1Cl)NCCCn1ccnc1`: -38.6%; `CC(C)N(C(=O)/C=C/c1cccc([N+](=O)[O-])c1)C(C)C`: -13.8%; `CC(=O)NC1CC2CCCC(C1)N2CC(=O)Nc1ccccc1` (centres unmarked): 4.65%.
The value for `C=CCn1c(SCC(N)=O)nc2nc3c(cc2c1=O)COC(C)(C)C3` was 4.77%; that for `Cc1cccc(-c2oc3ccc(-c4ccc5c(c4)OCO5)cc3c2C(=O)OCc2ccc(O)cc2)c1` was 6.27%.
Next, `O=S1(=O)CCN(Cc2ccccc2Cl)CC1`: -11.1%; `CCOC(=O)c1ccc(NC(=O)N2CCN(Cc3ccccc3)CC2)cc1`: -11.1%.
Turning to `COc1ccc(OCC(=O)N2CCN(c3cccc(C(F)(F)F)c3)CC2)cc1`, the “hERG current change (%, negative = inhibition) at 10uM” value is listed as -42.6%.
The value for `COc1ccc(-c2csc(N(CCCN(C)C)C(=O)c3ccc(F)cc3)n2)cc1.Cl` was -58.1%; that for `CC(=O)NC(=C(Cl)Cl)S(=O)(=O)c1ccccc1` was 23.9%.
Take `Cl.OC(COc1ccccc1)CN1C2=NCCCN2c2ccccc21` (centres unmarked): the “hERG current change (%, negative = inhibition) at 10uM” value is listed as -67%.
The value for `CCC(C)NCCCCOc1cc(C)cc(C(C)C)c1` (centres unmarked) was -54.9%; that for `CCN(CC(=O)Nc1cc(C)on1)CC(=O)Nc1ccccc1C(F)(F)F` was 13.7%.
Take `CCc1cccc(NC(=S)N(CCN(C)C)C(C)c2ccncc2)c1` (centres unmarked): the “hERG current change (%, negative = inhibition) at 10uM” value is given as -44%.
The value for `O=C(OCC(=O)N1CCOCC1)c1cccc(S(=O)(=O)N2CCCc3ccccc32)c1` was -24.9%; that for `CC(CCN1CCN(c2ccc(F)cc2)CC1)c1ccccc1` (centres unmarked) was -64.3%; that for `Brc1ccc(CNCc2cccs2)cc1` was -55.1%.
Consider `Cc1n[nH]c(C)c1CCCCOc1ccc([N+](=O)[O-])cc1`, for which the “hERG current change (%, negative = inhibition) at 10uM” value turned out to be -16.4%.
On to `CC(C)OCC(O)CN1CCNCC1.Cl` (centres unmarked), for which the “hERG current change (%, negative = inhibition) at 10uM” value is recorded as 11.6%.
Consider `Nc1c(Cl)cc(-c2cn(CCC(=O)O)c(-c3ccc(Cl)nc3)n2)cc1Cl`, for which the “hERG current change (%, negative = inhibition) at 10uM” value was 20.4%.
`COc1cc(CNC2CCCC2)cc(Cl)c1OCc1ccccc1F.Cl`: the “hERG current change (%, negative = inhibition) at 10uM” value is recorded as -1.44%.
For `O=C(O)C(=O)O.Oc1ccccc1CN1CCN(C(O)(c2ccccc2)c2ccccc2)CC1`, the “hERG current change (%, negative = inhibition) at 10uM” value is listed as -46%.
The value for `COc1ccccc1C1CCN(Cc2cccc([N+](=O)[O-])c2)CC1` was -49.1%; that for `COCCC(=O)N1CCCC(C(=O)c2ccccc2SC)C1` (centres unmarked) was 13.1%.
The value for `N#Cc1c2c(c(NCCOCCO)n3c1nc1ccccc13)CCCC2` was -63.3%.
In the case of `Cc1ccc(CN2CCN(Cc3ccc4cc(F)ccc4n3)CC2CCO)o1` (centres unmarked), the “hERG current change (%, negative = inhibition) at 10uM” value was -30.6%.
Turning to `CCn1c(=O)cc(SCC(=O)NCCC2=CCCCC2)c2ccccc21`, the “hERG current change (%, negative = inhibition) at 10uM” value was -6.46%.
Next, `CC(=O)Nc1ccc(S(=O)(=O)NCCc2ccc(F)cc2)cc1`: -10.7%.
Next, `CCCc1[nH]n(-c2nc3ccccc3s2)c(=O)c1C=NCC(C)C`: -75.4%; `CCN(CC)C(=O)CSc1nnc(SCc2ccc(Cl)cc2)s1`: -3.44%.
The value for `O=C(Nc1cccc(-n2cnnn2)c1)c1ccc(C(F)(F)F)cc1` was -15.3%.
For the compound `CCC/C(=N\NC(=O)c1ccc(CSc2nncn2C)cc1)c1ccccc1`, the “hERG current change (%, negative = inhibition) at 10uM” value was -8.28%.
In the case of `Cc1cccn2c(=O)c3cc(S(=O)(=O)c4ccc(Br)cc4)c(=N)n(C4CCCCC4)c3nc12`, the “hERG current change (%, negative = inhibition) at 10uM” value came to 18.6%.
Next, `CN(Cc1ccc(OC(F)F)cc1)Cc1nc2c(Br)cc(Br)cc2c(=O)[nH]1`: -5.29%; `Cc1cc(C)cc(NC(=O)C2C3C=CC4(O3)C2C(=O)N(CCCN2CCCCC2)C4C(=O)NC2CCCCC2)c1` (centres unmarked): 20.7%.
Next, `CN(C)S(=O)(=O)c1cc(NC(=O)CSc2cccc[n+]2[O-])ccc1Cl`: 9.64%.
Next, `O=C(NNC(=O)C1CC=CCC1C(=O)O)c1cccs1` (centres unmarked): 16.2%.
As for `O=C1c2ccccc2C(=O)N1CCSc1ncn[nH]1`, the “hERG current change (%, negative = inhibition) at 10uM” value is recorded as 19.7%.
`NC(=O)Cn1c(=O)n(Cc2ccco2)c(=O)c2c3c(sc21)CCCCC3`: the “hERG current change (%, negative = inhibition) at 10uM” value was 5.2%.
The value for `CCOc1ccccc1NC(=O)c1ccccc1-c1nc(-c2ccccc2OC)no1` was -35.6%; that for `Cc1ccc(NS(=O)(=O)c2ccc(Br)s2)nc1` was 23.4%.
Turning to `Cn1c(C(=O)N2CCCC(C(=O)c3ccc(C(F)(F)F)cc3)C2)cc(=O)n(C)c1=O` (centres unmarked), the “hERG current change (%, negative = inhibition) at 10uM” value is listed as -71.7%.
The value for `CCN1CCN(c2cc(C)c3cc(NC(=O)c4ccc(C)c(C)c4)ccc3n2)CC1` was -43.3%; that for `S=C(Nc1ccccc1)N1CCN(C/C=C/c2ccccc2)CC1` was -8.71%; that for `O=C(Nc1ccc(F)cc1)NC1CCN(Cc2ccccc2)CC1` was -36.7%.
The value for `O=C(CCc1nnc2ccc(NCc3ccccc3Cl)nn12)N1CCC2(CC1)OCCO2` was -67.7%; that for `CC1=C(C(=O)OC(C)C)C(c2ccc(Br)s2)NC(=O)N1` (centres unmarked) was -48%; that for `CN(Cc1ccccc1)C(=O)C1CCCN(c2ncnc3c2nc2n3CCCCC2)C1` (centres unmarked) was -66%.
The value for `CCOCCCNC(=O)c1ccc2c(c1)N(CC)C(=O)c1ccccc1S2=O` (centres unmarked) was 16.2%.
Turning to `Cc1ccccc1NC(=O)c1[nH]cnc1C(=O)NN`, the “hERG current change (%, negative = inhibition) at 10uM” value was found to be 9.21%.
Next, `C=CCNC(=O)/C(=C\c1ccc(Br)cc1)NC(=O)c1ccccc1OC`: -51.8%; `CCCc1nnc(NC(=O)c2ccncc2)s1`: -3.78%; `CCOc1ccc(-c2nnn(CC(=O)c3ccc4c(c3)OCCO4)n2)cc1OCC`: -1.86%.
